# Measured values reported in ChEMBL document CHEMBL1201862, “PubChem BioAssay data set” (2004).
# Hit rate of the full screen: of about 400,000 compounds, about 2,100 (0.53%) were called active. Roughly 14% stayed inconclusive and do not appear here. No rule for the calls is given here. The sample as a whole holds a higher share of actives than the screen did.
# Target: Ataxin-2 (Homo sapiens) (UniProt Q99700)
# Experiment: qHTS for Inhibitors of ATXN expression.
# Format: functional
# Ataxin-2 (Homo sapiens), sequence (Q99700 whole entry): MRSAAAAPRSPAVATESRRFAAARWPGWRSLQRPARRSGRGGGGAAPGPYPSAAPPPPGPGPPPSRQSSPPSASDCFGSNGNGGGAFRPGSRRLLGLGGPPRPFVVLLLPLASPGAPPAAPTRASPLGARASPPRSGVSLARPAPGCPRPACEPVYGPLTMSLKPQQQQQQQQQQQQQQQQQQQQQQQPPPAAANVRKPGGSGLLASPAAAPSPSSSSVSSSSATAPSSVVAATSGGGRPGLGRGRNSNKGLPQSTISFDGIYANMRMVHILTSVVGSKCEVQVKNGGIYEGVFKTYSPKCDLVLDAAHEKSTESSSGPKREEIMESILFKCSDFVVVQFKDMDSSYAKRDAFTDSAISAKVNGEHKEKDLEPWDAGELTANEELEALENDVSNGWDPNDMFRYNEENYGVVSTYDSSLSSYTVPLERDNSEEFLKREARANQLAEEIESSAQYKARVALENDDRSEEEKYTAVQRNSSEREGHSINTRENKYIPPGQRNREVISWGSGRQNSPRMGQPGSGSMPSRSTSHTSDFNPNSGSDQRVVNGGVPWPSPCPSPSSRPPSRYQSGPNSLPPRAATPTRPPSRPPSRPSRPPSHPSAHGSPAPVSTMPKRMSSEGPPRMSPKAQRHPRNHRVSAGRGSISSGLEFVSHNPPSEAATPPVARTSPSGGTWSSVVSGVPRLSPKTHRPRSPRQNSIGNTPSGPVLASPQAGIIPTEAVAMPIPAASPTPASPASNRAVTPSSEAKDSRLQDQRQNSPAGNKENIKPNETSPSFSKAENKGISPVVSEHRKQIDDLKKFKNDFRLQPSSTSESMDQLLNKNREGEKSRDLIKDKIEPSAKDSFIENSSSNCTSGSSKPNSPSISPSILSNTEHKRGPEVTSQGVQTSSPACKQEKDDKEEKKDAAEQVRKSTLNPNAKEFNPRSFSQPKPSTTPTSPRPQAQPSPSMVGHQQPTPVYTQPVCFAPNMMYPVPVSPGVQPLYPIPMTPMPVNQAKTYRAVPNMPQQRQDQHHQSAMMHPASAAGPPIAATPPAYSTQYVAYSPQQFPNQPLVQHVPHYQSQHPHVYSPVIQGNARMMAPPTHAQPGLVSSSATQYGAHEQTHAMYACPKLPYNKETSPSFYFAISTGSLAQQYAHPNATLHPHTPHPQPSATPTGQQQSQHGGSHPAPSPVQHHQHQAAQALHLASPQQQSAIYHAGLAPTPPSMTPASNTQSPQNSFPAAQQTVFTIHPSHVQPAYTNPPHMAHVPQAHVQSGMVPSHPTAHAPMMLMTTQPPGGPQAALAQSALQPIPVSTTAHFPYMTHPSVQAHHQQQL
row,Structure (SMILES),Potency
1,Cc1nn(-c2ccccc2)c(Cl)c1C(=O)NNC(=O)c1ccncc1,inactive
2,O=C(CC(=O)N/N=C/c1c(F)cccc1Cl)NCCc1ccccc1,inactive
3,C=CC[C@@H](CC(=O)N[C@@H](CO)Cc1ccccc1)C(=O)N[C@H](COC(=O)[C@@H](CC=C)CC(=O)OC(C)(C)C)Cc1c[nH]c2ccccc12,28.2 µM (active)
4,CCOC(=O)C1(Cc2cccc(Cl)c2)CCCN(C(=O)CCSC)C1 (stereo not drawn),inactive
5,O=C(NC(=O)c1ccccc1Cl)C(=O)Nc1ccc(Cl)cc1,inactive
6,COc1ccc(-c2sc(C(=O)c3ccc(Cl)cc3Cl)cc2CC(=O)O)cc1,inactive
7,Cc1cccc(NS(=O)(=O)c2ccc(C)c(C(=O)NC3CCN(Cc4ccccc4)CC3)c2)c1,inactive
8,N#Cc1ncc(Cc2ccccc2)nc1C#N,39.8 µM (active)
9,O=C(N/N=C\c1cc(Br)ccc1O)c1ccc(S(=O)(=O)N2CCCCC2)cc1,inactive
10,Cc1ccc(-c2ncns2)cc1,inactive
11,CC1(C)Cc2c(sc3nc(SCC(=O)O)nc(N)c23)CO1,inactive
12,COc1cccc(/C=C2\SC(=S)N(CCC(=O)NNC(=O)c3ccccc3OC)C2=O)c1,inactive
13,COc1ccc(-c2cc(=O)oc3c(C)c(O)c(CN(C)C)cc23)cc1,inactive
14,CCOc1ccc(S(=O)(=O)[N-]c2nc3ccccc3nc2-[n+]2ccc(NC(=O)c3ccccc3C)cc2)cc1,inactive
15,CCC(=O)Nc1ccc(NC(=O)CSc2nnnn2Cc2ccccc2)cc1C,inactive
16,Cc1ccc(S(=O)(=O)N2CCN(C(=O)CCn3cncn3)CC2)cc1C,inactive
17,Cn1nnnc1SCC1=C(C(=O)O)N2C(=O)C(NC(=O)Cn3nc(C(F)F)cc3C3CC3)C2SC1 (stereo not drawn),inactive
18,CC(O)CNC12CC3CC(CC(C3)C1)C2 (stereo not drawn),inactive
19,CCN(CC)c1ccc(/C=C2\CCC(/C=N/NC(=O)c3ccc(=O)n(C)c3)=C2N2CCOCC2)cc1,inactive
20,CN(C)S(=O)(=O)Oc1ccsc1C(=O)Nc1ccc(Br)cc1,inactive
21,COc1ccccc1C1=NC(c2ccccc2)CN1c1ccccc1 (stereo not drawn),inactive
22,Cc1ccc2oc3c(c(=O)c2c1)C(c1ccc(O)cc1)N(CCCN(C)C)C3=O (stereo not drawn),inactive
23,Cc1[nH]c2ccccc2c1/C=N/Nc1ccc([N+](=O)[O-])cc1,inactive

row,Structure (SMILES),Potency
1,CCCN1CCN(c2ncnc3sc(C(=O)Nc4ccc(C(C)C)cc4)c(C)c23)CC1,31.6 µM (active)
2,O=C(NCc1cccs1)c1cc(C2CC2)on1,inactive
3,C=C1CC2(CC(c3ccccc3)OC(c3ccccc3)C2)OC1=O (stereo not drawn),39.8 µM (active)
4,COc1ccc(CCNc2ncnc3c2oc2ccccc23)cc1OC,31.6 µM (active)
5,COc1ccc(CCC(=O)OCC(=O)Nc2c(C)n(C)n(-c3ccccc3)c2=O)cc1,inactive
6,Cc1ccc(NC(=O)CN(C)C(=O)Cn2ncc(Cl)c(Cl)c2=O)cc1,28.2 µM (active)
7,NC(=O)CC(NC(=O)c1ccc(Br)cc1)c1ccc(NC2CCCCCCC2)c([N+](=O)[O-])c1 (stereo not drawn),31.6 µM (active)
8,CCOc1ccc(Cl)cc1S(=O)(=O)N1CCC(C(=O)NC2CC2)CC1,inactive
9,Cc1ccc(Cn2c(=N)n(CC(=O)c3ccc([N+](=O)[O-])cc3)c3ccccc32)cc1,22.4 µM (active)
10,C[C@H]1CN([C@@H](C)CO)S(=O)(=O)c2ccc(Br)cc2O[C@@H]1CN(C)Cc1cccc(F)c1,25.1 µM (active)
11,O=C(CN1C(=O)NC2(CCCCC2)C1=O)Oc1ccc2c(C(F)(F)F)cc(=O)oc2c1,inactive
12,Clc1cccc2sc(N3CCN(c4ccccc4)CC3)nc12,inactive
13,CC1CC(C)CN(CC(=O)N2CCOCC2)C1 (stereo not drawn),inactive
14,Fc1ccc(Br)cc1C1C=C(c2ccc(Br)cc2)Nc2ncnn21 (stereo not drawn),inactive
15,COc1cc(/C=C(\C#N)c2nc3ccccc3[nH]2)cc(Br)c1OCc1ccccc1,inactive
16,CCOC(=O)c1cc2c(=O)n3ccccc3nc2n(CC2CCCO2)/c1=N\C(=O)c1ccc(OC)cc1OC (stereo not drawn),inactive
17,Cn1c(-c2c(N)n(CCCc3ccccc3)c3nc4ccccc4nc23)nc2ccccc21,inactive
18,CCCCc1c(-c2cccc(OC)c2)ncn1CCc1ccccc1OC,39.8 µM (active)
19,Cc1ccc2nc(NCCC(=O)O)nc(-c3ccccc3)c2c1,inactive
20,COc1ccc(C/C(C)=N/NC(=S)Nc2ccccc2)cc1,35.5 µM (active)
21,CCN(CC)c1cc(C)c(C#N)c2nc3ccccc3n12,inactive
22,COc1ccc(C(=O)NCCNc2nc3ccc(C)cc3cc2C#N)cc1OC,inactive
23,O=C(O)CSCC(=O)NCc1c(Cl)cccc1Oc1ccccc1,inactive

row,Structure (SMILES),Potency
1,CCc1cc(=O)oc2c(C)c(O)c(CN3CCCCC3)cc12,inactive
2,Cc1cccc(N2CCN(C(=O)c3cc4c(=O)n(C)c5ccccc5c4n3C)CC2C)c1 (stereo not drawn),39.8 µM (active)
3,COCCNC(=O)c1c(N)n(-c2cccc(C)c2)c2nc3ccccc3nc12,inactive
4,COC(=O)C1CCN(C(=O)c2cc3c(=O)n4cccc(C)c4nc3n2Cc2ccccc2)CC1,inactive
5,CCOc1ccc2c(c1)/C(=C(\C(Cl)=C(Cl)Cl)[N+](=O)[O-])N2,inactive
6,NC(=O)c1nsc(C(=O)N(c2ccccc2F)C(C(=O)NCc2ccccc2)c2ccc(O)cc2)c1N (stereo not drawn),inactive
7,CC(C)(NC(=O)c1cc(Cl)c2ccccc2c1O)C(=O)O,inactive
8,N#CCC(=O)Nc1ccc(C(=O)NNC(=O)c2ccccc2-n2cccc2)cc1,inactive
9,CCOC(=O)c1cc2c(=O)n3ccccc3nc2n(Cc2ccco2)/c1=N\C(=O)c1ccccc1Br,inactive
10,COc1cccc(C(=O)COC(=O)CCC(=O)c2ccccc2)c1,inactive
11,O=C(CC1Sc2ccccc2NC1=O)OCc1cc(=O)oc2cc(O)ccc12 (stereo not drawn),inactive
12,CCCCc1ccc(Nc2nc(O)cc(CCC)n2)cc1,39.8 µM (active)
13,CC[n+]1c(/C=C/c2ccc(OC(C)=O)c(OC)c2)ccc2ccccc21,22.4 µM (active)
14,O=C(CCl)Nc1cccc(S(=O)(=O)NC2=NCCC2)c1,12.6 µM (active)
15,Cc1cc(C)c2c(N)c(C(=O)Nc3nccs3)sc2n1,inactive
16,CCOC(=O)c1c(NC(=O)c2ccc(S(=O)(=O)N3CCC(C)CC3)cc2)sc2c1CCN(C(C)C)C2,inactive
17,CCOC(=O)CN1C(=O)CC(c2ccc([N+](=O)[O-])cc2)C1=O (stereo not drawn),inactive
18,COc1cccc(-c2ccc3c(N)c(C(=O)NC4CC4)sc3n2)c1,inactive
19,CC(CCc1ccccc1)NC(=O)C1CCC1 (stereo not drawn),inactive
20,OC[C@@H]1[C@@H](c2ccc(F)cc2)C(c2cccc(Cl)c2)=NN1c1ccccc1,inactive
21,COCCCNC(=O)c1c(N)n(-c2ccccc2)c2nc3ccccc3nc12,inactive
22,O=C(CN(C(=O)c1ccccc1Cl)C1CCCCC1)Nc1ccc(Cl)c([N+](=O)[O-])c1,35.5 µM (active)
